Reference: PubChem BioAssay AID1159580 (chemical genetic matrix, 2015)
Out of some 5,500 compounds screened, about 2,000 (36%) were called active. Roughly 18% stayed inconclusive and do not appear here. Rule as the data show it: active = normalized growth mostly below about 0.91 (no sharp cut-off); inconclusive = no clear call, values can overlap the other calls; inactive = mostly above about 0.92. Some of the results follow.

Experiment: chemical genetic growth profiling, strain panel (AID 1159580);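 also: tested at 20 µM; growth read once vehicle control cultures reached saturation at 30 °C; 1 = growth at the plate median or of vehicle wells; lower values mean less growth of the strain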
Settings: growth OD

Measured: normalized growth

C=CCCCCCCCCCCCC(O)CC(O)CO (centres undefined)
active: S. cerevisiae deletion strains, locus YKL009W, strain mrt4, hits give low values 0.852 | S. cerevisiae deletion strains, locus YKR001C, strain vps1, hits give low values 0.839 | S. cerevisiae deletion strains, locus YLR330W, strain CHS5, hits give low values 0.917 | S. cerevisiae deletion strains, locus YLR342W, strain FKS1 (second series), hits give low values 0.756 | S. cerevisiae deletion strains, locus YLR418C, strain cdc73, hits give low values 0.759 | S. cerevisiae deletion strains, locus YML032C, strain rad52, hits give low values 0.869 | S. cerevisiae deletion strains, locus YMR223W, strain ubp8, hits give low values 0.858 | S. cerevisiae deletion strains, locus YNL233W, strain BNI4, hits give low values 0.834 | S. cerevisiae deletion strains, locus YNL298W, strain CLA4, hits give low values 0.907 | S. cerevisiae deletion strains, locus YNL307C, strain MCK1, hits give low values 0.499 | S. cerevisiae deletion strains, locus YOL147C, strain pex11, hits give low values 0.778 | S. cerevisiae deletion strains, locus YOR061W, strain CKA2, hits give low values 0.635 | S. cerevisiae deletion strains, locus YOR184W, strain ser1, hits give low values 0.719 | S. cerevisiae strains, strain wild type, hits give low values 0.861
inactive: S. cerevisiae deletion strains, locus YJR043C, strain POL32, hits give low values 0.952 | S. cerevisiae deletion strains, locus YJR075W, strain HOC1, hits give low values 0.896 | S. cerevisiae deletion strains, locus YKL068W, hits give low values 0.995 | S. cerevisiae deletion strains, locus YKL085W, strain MDH1 (second series), hits give low values 0.96 | S. cerevisiae deletion strains, locus YKL085W, strain MDH1, hits give low values 0.96 | S. cerevisiae deletion strains, locus YKL160W, strain elf1, hits give low values 0.989 | S. cerevisiae deletion strains, locus YKL190W, strain CNB1, hits give low values 0.947 | S. cerevisiae deletion strains, locus YKR026C, strain gcn3, hits give low values 0.988 | S. cerevisiae deletion strains, locus YKR091W, strain srl3, hits give low values 0.995 | S. cerevisiae deletion strains, locus YLL001W, strain dnm1, hits give low values 0.976 | S. cerevisiae deletion strains, locus YLL026W, hits give low values 0.997 | S. cerevisiae deletion strains, locus YLL041C, strain sdh2, hits give low values 0.998 | S. cerevisiae deletion strains, locus YLR027C, strain aat2, hits give low values 0.999 | S. cerevisiae deletion strains, locus YLR039C, strain RIC1, hits give low values 0.996 | S. cerevisiae deletion strains, locus YLR058C, strain SHM2, hits give low values 0.944 | S. cerevisiae deletion strains, locus YLR102C, strain apc9, hits give low values 0.99 | S. cerevisiae deletion strains, locus YLR221C, strain rsa3, hits give low values 0.998 | S. cerevisiae deletion strains, locus YLR258W, strain gsy2, hits give low values 1.01 | S. cerevisiae deletion strains, locus YLR262C, strain YPT6 (second series), hits give low values 1.01 | S. cerevisiae deletion strains, locus YLR262C, strain YPT6, hits give low values 0.959 | S. cerevisiae deletion strains, locus YLR268W, strain sec22, hits give low values 0.971 | S. cerevisiae deletion strains, locus YLR320W, strain mms22, hits give low values 0.985 | S. cerevisiae deletion strains, locus YLR342W, strain FKS1, hits give low values 1 | S. cerevisiae deletion strains, locus YLR357W, strain rsc2, hits give low values 0.975 | S. cerevisiae deletion strains, locus YLR370C, strain arc18, hits give low values 0.993 | S. cerevisiae deletion strains, locus YLR371W, strain rom2, hits give low values 0.952 | S. cerevisiae deletion strains, locus YLR384C, strain iki3, hits give low values 0.997 | S. cerevisiae deletion strains, locus YML016C, strain PPZ1, hits give low values 0.988 | S. cerevisiae deletion strains, locus YML120C, strain ndi1, hits give low values 0.995 | S. cerevisiae deletion strains, locus YML124C, strain tub3, hits give low values 0.991 | S. cerevisiae deletion strains, locus YMR058W, strain fet3, hits give low values 1.01 | S. cerevisiae deletion strains, locus YMR078C, strain ctf18, hits give low values 0.964 | S. cerevisiae deletion strains, locus YMR125W, strain sto1, hits give low values 0.979 | S. cerevisiae deletion strains, locus YMR129W, hits give low values 0.988 | S. cerevisiae deletion strains, locus YMR205C, strain PFK2, hits give low values 0.974 | S. cerevisiae deletion strains, locus YMR231W, strain pep5, hits give low values 0.995 | S. cerevisiae deletion strains, locus YMR263W, strain SAP30, hits give low values 0.955 | S. cerevisiae deletion strains, locus YMR307W, strain GAS1, hits give low values 0.792 | S. cerevisiae deletion strains, locus YNL067W, strain RPL9B, hits give low values 0.903 | S. cerevisiae deletion strains, locus YNL071W, strain lat1, hits give low values 0.989 | S. cerevisiae deletion strains, locus YNL128W, strain TEP1, hits give low values 0.924 | S. cerevisiae deletion strains, locus YNL153C, strain GIM3, hits give low values 0.979 | S. cerevisiae deletion strains, locus YNL209W, strain ssb2, hits give low values 1 | S. cerevisiae deletion strains, locus YNL248C, strain rpa49, hits give low values 0.993 | S. cerevisiae deletion strains, locus YNL250W, strain rad50, hits give low values 0.939 | S. cerevisiae deletion strains, locus YNL271C, strain bni1, hits give low values 0.953 | S. cerevisiae deletion strains, locus YNL322C, strain KRE1 (second series), hits give low values 0.981 | S. cerevisiae deletion strains, locus YNL322C, strain KRE1, hits give low values 0.979 | S. cerevisiae deletion strains, locus YNR049C, strain mso1, hits give low values 0.995 | S. cerevisiae deletion strains, locus YNR052C, strain pop2, hits give low values 0.946 | S. cerevisiae deletion strains, locus YOL006C, strain TOP1, hits give low values 0.808 | S. cerevisiae deletion strains, locus YOL012C, strain htz1 1.72 | S. cerevisiae deletion strains, locus YOR001W, strain rrp6, hits give low values 0.998 | S. cerevisiae deletion strains, locus YOR069W, strain VPS5, hits give low values 0.978 | S. cerevisiae deletion strains, locus YOR070C, strain gyp1, hits give low values 0.992 | S. cerevisiae deletion strains, locus YOR080W, strain dia2, hits give low values 0.998 | S. cerevisiae deletion strains, locus YOR083W, strain WHI5, hits give low values 0.965 | S. cerevisiae deletion strains, locus YOR106W, strain vam3, hits give low values 1.02 | S. cerevisiae deletion strains, locus YOR136W, strain idh2, hits give low values 0.935 | S. cerevisiae deletion strains, locus YOR144C, strain elg1, hits give low values 0.982 | S. cerevisiae deletion strains, locus YOR265W, strain rbl2, hits give low values 1 | S. cerevisiae deletion strains, locus YOR270C, strain vph1, hits give low values 1.01 | S. cerevisiae deletion strains, locus YOR290C, strain snf2, hits give low values 0.93 | S. cerevisiae deletion strains, locus YOR316C, strain cot1, hits give low values 0.977 | S. cerevisiae deletion strains, locus YPL051W, strain arl3, hits give low values 0.999 | S. cerevisiae deletion strains, locus YPL055C, strain LGE1, hits give low values 0.843 | S. cerevisiae deletion strains, locus YPL078C, strain atp4, hits give low values 0.986 | S. cerevisiae deletion strains, locus YPL106C, strain sse1, hits give low values 1.01 | S. cerevisiae deletion strains, locus YPL240C, strain hsp82, hits give low values 1 | S. cerevisiae deletion strains, locus YPL241C, strain CIN2, hits give low values 0.987 | S. cerevisiae deletion strains, locus YPR119W, strain clb2, hits give low values 0.989 | S. cerevisiae deletion strains, locus YPR141C, strain kar3, hits give low values 1 | S. cerevisiae deletion strains, locus YPR163C, strain tif3, hits give low values 0.95 | S. cerevisiae deletion strains, locus YPR167C, strain met16, hits give low values 0.964 | S. cerevisiae deletion strains, strain wtn01, hits give low values 0.904
